How the values were obtained:
[1] = molecular target: Protein kinase C gamma type (Homo sapiens) (UniProt P05129); settings: at 1 µM;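 also: each value is an averaged percent inhibition of the enzyme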
[2] = molecular target: T1, Protein kinase C iota type (Homo sapiens) (UniProt P41743); settings: at 0.1 µM
T1 sequence (whole entry): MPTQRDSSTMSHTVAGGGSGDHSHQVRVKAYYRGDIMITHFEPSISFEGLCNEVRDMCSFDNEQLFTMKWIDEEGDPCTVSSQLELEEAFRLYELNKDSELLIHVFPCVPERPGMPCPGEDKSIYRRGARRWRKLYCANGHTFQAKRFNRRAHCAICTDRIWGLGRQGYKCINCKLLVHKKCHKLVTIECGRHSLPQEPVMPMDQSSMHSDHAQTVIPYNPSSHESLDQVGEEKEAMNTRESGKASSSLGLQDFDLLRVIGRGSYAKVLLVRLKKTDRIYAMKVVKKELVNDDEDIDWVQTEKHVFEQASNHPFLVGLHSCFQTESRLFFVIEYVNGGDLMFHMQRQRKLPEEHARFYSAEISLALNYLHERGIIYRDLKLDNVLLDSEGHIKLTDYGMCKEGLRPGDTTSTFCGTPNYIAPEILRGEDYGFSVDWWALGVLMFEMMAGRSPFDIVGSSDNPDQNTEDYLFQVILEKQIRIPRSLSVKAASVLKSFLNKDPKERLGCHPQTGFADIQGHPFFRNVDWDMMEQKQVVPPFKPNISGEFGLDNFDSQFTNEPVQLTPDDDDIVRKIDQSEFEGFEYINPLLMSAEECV

[3] = molecular target: T1, Protein kinase C iota type (Homo sapiens); settings: at 1 µM
[4] = molecular target: Protein kinase C theta type (Homo sapiens) (UniProt Q04759); settings: at 0.1 µM
Protein kinase C theta type (Homo sapiens), sequence (Q04759 whole entry, looked up): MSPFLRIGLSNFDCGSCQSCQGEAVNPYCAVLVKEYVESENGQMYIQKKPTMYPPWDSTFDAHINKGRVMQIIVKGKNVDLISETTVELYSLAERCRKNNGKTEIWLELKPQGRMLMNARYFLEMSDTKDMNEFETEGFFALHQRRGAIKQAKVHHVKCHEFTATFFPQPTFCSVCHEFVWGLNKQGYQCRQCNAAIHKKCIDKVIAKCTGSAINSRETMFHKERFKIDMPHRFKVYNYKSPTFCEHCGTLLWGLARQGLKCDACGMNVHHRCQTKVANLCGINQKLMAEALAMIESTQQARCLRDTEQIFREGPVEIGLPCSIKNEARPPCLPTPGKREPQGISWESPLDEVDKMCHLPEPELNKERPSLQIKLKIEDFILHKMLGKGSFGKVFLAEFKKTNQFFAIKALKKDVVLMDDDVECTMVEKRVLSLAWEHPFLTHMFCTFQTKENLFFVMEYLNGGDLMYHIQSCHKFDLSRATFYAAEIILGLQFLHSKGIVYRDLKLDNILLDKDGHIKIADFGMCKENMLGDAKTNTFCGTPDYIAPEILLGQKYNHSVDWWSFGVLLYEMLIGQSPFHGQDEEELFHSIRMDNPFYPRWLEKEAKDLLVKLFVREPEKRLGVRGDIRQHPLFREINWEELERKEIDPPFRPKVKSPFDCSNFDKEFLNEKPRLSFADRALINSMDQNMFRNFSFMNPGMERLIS

[5] = molecular target: Protein kinase C theta type (Homo sapiens) (UniProt Q04759); settings: at 1 µM
[6] = molecular target: Protein kinase C beta type (Homo sapiens) (UniProt P05771); settings: at 0.1 µM
Protein kinase C beta type (Homo sapiens), sequence (P05771 2-671 limits assumed): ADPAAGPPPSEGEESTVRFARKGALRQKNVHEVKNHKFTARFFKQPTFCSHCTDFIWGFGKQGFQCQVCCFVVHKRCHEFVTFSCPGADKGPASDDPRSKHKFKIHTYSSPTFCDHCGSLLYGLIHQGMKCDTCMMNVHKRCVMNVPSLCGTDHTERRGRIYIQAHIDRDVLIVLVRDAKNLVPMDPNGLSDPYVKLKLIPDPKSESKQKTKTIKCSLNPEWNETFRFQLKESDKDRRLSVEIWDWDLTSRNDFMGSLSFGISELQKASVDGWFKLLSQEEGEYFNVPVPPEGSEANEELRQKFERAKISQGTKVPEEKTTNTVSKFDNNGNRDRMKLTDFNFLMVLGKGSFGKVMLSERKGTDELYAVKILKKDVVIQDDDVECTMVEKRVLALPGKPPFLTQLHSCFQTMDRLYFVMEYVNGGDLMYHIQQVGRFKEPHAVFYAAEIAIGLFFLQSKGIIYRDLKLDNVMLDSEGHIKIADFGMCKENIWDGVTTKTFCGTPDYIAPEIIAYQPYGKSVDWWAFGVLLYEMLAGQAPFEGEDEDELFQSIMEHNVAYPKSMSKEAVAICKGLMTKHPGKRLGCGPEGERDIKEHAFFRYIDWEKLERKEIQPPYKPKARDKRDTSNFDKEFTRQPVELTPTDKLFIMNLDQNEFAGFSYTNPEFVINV

[7] = molecular target: Protein kinase C beta type (Homo sapiens) (UniProt P05771); settings: at 1 µM
[8] = molecular target: T2, Serine/threonine-protein kinase D1 (Homo sapiens) (UniProt Q15139); settings: at 0.1 µM
T2 sequence (whole entry): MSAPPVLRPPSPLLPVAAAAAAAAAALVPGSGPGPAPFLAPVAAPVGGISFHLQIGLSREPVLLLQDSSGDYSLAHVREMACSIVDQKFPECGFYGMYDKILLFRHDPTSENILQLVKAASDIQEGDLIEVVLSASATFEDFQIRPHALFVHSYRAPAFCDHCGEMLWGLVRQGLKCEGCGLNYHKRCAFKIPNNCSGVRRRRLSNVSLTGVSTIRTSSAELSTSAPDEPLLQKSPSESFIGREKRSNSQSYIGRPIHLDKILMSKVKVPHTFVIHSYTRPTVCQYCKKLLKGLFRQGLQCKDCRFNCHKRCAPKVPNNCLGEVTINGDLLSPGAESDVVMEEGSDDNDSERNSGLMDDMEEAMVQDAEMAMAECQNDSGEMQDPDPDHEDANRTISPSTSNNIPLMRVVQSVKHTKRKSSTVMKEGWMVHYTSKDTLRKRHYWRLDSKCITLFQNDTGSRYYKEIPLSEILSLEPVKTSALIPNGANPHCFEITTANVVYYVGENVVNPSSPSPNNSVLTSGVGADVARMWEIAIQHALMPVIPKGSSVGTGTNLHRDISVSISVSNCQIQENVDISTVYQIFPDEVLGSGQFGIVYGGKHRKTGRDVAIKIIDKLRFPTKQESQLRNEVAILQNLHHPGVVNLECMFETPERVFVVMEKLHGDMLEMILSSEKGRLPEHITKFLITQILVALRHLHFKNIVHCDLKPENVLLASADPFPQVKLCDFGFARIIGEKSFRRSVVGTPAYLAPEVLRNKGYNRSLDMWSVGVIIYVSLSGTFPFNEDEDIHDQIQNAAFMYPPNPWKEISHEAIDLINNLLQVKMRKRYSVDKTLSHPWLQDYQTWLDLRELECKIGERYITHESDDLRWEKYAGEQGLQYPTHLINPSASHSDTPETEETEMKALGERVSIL

[9] = molecular target: T2, Serine/threonine-protein kinase D1 (Homo sapiens); settings: at 1 µM
[10] = molecular target: T3, Serine/threonine-protein kinase D2 (Homo sapiens) (UniProt Q9BZL6); settings: at 0.1 µM
T3 sequence (whole entry): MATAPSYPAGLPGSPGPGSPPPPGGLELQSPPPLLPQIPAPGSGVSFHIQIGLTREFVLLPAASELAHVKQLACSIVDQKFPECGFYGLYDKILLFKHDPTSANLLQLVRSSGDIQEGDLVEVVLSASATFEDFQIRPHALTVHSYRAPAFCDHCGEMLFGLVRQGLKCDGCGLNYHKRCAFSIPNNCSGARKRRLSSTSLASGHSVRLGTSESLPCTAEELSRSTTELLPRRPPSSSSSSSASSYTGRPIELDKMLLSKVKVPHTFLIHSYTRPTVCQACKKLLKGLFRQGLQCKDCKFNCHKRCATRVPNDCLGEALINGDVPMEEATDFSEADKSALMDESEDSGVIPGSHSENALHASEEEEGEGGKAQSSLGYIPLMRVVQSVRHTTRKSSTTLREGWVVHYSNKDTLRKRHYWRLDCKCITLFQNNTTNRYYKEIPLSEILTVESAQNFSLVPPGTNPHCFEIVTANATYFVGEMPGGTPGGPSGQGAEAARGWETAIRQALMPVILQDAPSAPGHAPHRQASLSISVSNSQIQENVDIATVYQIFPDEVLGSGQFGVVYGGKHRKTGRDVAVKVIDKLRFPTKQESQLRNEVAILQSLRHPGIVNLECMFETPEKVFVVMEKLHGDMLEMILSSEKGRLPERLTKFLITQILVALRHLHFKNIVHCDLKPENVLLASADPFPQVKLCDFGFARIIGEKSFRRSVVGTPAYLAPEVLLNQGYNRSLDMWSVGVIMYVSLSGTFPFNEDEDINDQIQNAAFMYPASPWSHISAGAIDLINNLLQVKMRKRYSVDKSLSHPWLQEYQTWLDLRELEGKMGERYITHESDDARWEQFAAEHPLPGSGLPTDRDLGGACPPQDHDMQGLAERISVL

[11] = molecular target: T3, Serine/threonine-protein kinase D2 (Homo sapiens); settings: at 1 µM
[12] = molecular target: T4, Serine/threonine-protein kinase D3 (Homo sapiens) (UniProt O94806); settings: at 0.1 µM
T4 sequence (whole entry): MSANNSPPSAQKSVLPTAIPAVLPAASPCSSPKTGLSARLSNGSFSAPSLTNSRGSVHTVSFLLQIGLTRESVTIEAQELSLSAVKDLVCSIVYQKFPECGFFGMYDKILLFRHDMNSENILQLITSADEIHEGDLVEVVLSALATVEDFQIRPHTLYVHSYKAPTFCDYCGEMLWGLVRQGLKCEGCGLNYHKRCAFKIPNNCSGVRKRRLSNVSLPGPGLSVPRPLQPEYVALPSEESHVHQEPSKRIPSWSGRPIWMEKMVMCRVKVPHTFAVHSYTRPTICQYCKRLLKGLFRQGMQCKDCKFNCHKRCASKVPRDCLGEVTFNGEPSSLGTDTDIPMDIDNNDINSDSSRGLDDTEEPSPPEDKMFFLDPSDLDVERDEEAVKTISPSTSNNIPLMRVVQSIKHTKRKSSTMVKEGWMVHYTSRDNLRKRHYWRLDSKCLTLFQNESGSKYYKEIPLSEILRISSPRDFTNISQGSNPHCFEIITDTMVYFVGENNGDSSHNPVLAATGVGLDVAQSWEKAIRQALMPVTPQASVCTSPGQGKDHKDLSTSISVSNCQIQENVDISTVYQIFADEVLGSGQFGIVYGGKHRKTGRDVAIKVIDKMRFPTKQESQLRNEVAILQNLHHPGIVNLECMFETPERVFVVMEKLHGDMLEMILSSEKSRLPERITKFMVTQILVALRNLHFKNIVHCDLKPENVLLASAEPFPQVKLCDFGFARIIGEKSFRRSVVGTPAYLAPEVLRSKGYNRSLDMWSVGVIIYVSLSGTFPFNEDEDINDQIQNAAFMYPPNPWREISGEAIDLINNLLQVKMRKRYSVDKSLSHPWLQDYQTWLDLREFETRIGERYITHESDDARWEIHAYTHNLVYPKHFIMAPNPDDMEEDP

[13] = molecular target: T4, Serine/threonine-protein kinase D3 (Homo sapiens); settings: at 1 µM
[14] = molecular target: T5, cGMP-dependent protein kinase 1 (Homo sapiens) (UniProt Q13976); settings: at 0.1 µM
T5 sequence (whole entry): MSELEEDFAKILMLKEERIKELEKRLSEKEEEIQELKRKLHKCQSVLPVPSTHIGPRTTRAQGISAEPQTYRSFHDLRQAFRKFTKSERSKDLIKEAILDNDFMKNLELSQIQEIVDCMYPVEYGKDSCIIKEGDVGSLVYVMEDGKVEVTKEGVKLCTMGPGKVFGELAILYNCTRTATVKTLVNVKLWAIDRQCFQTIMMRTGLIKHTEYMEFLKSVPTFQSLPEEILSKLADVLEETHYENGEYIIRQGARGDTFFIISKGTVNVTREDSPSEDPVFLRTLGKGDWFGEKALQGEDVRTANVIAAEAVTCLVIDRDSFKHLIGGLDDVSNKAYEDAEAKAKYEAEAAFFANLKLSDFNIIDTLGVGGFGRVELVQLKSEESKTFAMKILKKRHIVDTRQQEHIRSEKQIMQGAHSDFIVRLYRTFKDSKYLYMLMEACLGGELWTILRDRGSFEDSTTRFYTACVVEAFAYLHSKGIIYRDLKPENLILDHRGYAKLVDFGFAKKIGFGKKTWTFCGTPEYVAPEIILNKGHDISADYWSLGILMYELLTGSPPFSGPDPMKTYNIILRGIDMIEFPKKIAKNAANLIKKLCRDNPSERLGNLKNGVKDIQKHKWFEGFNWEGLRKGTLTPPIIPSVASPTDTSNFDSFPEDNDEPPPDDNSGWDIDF

[15] = molecular target: T5, cGMP-dependent protein kinase 1 (Homo sapiens); settings: at 1 µM
[16] = molecular target: T6, cGMP-dependent protein kinase 2 (Homo sapiens) (UniProt Q13237); settings: at 0.1 µM
T6 sequence (whole entry): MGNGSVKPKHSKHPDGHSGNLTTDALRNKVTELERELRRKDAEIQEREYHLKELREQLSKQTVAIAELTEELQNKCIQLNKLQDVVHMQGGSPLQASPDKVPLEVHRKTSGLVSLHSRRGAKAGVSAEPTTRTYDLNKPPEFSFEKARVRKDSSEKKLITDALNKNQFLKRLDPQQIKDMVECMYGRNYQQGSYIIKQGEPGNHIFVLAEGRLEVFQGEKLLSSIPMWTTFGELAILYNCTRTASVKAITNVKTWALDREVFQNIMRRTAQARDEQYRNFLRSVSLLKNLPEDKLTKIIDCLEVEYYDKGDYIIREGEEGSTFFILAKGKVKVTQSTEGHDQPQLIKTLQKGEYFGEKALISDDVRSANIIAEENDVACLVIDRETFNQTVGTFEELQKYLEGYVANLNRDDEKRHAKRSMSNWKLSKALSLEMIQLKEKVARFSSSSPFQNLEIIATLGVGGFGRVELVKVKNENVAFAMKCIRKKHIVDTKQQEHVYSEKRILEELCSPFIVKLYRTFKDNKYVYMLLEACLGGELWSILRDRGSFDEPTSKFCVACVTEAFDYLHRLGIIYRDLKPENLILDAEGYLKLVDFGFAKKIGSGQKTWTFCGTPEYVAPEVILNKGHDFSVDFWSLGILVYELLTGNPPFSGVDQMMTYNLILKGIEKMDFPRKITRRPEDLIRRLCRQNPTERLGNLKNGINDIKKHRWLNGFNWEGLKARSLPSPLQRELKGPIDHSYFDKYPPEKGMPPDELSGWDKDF

[17] = molecular target: T6, cGMP-dependent protein kinase 2 (Homo sapiens); settings: at 1 µM
[18] = molecular target: T7, cAMP-dependent protein kinase catalytic subunit PRKX (Homo sapiens) (UniProt P51817); settings: at 0.1 µM
T7 sequence (whole entry): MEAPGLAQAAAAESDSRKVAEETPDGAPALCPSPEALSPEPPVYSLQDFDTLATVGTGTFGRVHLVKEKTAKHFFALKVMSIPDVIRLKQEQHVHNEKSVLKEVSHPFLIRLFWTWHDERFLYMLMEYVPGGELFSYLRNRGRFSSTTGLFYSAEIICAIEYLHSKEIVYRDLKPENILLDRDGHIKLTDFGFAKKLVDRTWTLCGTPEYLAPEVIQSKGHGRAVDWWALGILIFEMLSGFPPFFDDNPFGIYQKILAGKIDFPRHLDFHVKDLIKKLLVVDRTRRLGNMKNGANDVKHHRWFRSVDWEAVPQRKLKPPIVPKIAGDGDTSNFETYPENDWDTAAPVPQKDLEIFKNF

[19] = molecular target: T7, cAMP-dependent protein kinase catalytic subunit PRKX (Homo sapiens); settings: at 1 µM
[20] = molecular target: Rho-associated protein kinase 1 (Homo sapiens) (UniProt Q13464); settings: at 0.1 µM;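 also: values are mean percent inhibition of ROCK1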
Rho-associated protein kinase 1 (Homo sapiens), sequence (Q13464 2-1354 limits assumed): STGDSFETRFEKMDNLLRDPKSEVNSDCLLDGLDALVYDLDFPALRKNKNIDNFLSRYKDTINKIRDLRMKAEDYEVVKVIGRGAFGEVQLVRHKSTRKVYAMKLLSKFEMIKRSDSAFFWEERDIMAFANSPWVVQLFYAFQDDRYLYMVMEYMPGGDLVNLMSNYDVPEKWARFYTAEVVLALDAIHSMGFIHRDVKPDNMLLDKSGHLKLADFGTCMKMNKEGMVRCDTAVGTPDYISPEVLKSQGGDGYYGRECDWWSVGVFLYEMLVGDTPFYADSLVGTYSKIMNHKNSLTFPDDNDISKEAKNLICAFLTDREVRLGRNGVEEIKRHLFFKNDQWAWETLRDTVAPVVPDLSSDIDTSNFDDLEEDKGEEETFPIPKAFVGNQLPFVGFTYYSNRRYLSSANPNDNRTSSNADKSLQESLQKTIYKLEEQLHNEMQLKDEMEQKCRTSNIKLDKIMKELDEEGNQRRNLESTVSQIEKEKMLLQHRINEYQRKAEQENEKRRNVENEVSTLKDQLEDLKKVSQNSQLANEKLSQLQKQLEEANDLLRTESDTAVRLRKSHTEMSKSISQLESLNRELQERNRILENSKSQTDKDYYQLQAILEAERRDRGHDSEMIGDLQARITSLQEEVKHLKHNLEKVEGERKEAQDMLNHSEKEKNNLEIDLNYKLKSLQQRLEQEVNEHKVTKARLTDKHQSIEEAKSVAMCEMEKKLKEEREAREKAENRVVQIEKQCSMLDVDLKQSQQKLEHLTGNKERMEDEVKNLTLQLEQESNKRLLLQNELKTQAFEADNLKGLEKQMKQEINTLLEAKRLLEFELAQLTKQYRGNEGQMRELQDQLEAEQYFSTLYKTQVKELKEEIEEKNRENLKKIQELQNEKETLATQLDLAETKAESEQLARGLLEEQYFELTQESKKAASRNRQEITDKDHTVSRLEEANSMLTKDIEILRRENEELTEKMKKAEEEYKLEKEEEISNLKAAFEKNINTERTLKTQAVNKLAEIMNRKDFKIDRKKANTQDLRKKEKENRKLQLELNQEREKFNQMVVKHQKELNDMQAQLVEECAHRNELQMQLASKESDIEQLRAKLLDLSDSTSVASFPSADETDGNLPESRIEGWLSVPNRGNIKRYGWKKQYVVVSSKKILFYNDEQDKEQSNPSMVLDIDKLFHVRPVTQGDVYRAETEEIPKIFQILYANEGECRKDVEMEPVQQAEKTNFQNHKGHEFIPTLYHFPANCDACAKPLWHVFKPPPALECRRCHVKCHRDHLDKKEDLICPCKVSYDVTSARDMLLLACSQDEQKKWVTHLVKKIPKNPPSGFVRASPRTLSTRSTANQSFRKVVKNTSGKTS

Structure (SMILES) | inhibition [1] | inhibition [2] | inhibition [3] | inhibition [4] | inhibition [5] | inhibition [6] | inhibition [7] | inhibition [8] | inhibition [9] | inhibition [10] | inhibition [11] | inhibition [12] | inhibition [13] | inhibition [14] | inhibition [15] | inhibition [16] | inhibition [17] | inhibition [18] | inhibition [19] | inhibition [20]
COc1cc(Nc2ncc3c(C)nc(-c4cccc(C(F)(F)F)c4)n3n2)cc(OC)c1OC | 7.63% | 0.74% | 0.54% | 1.87% | 5.29% | 1.35% | 2.31% | 1.48% | 2.12% | 1.81% | 4.32% | 2.48% | 2.79% | 0.96% | 5.81% | 4.61% | 6.16% | 3% | 7.31% | -0.86%
NC(=O)c1cc(-c2ccc(F)cc2)cc(-c2ccncc2)c1N | 5.15% | 0.73% | 0.87% | 1.84% | 3.65% | 1.46% | 1.35% | 4.65% | 3.31% | 3.51% | 4.06% | 3.88% | 2.86% | 1.49% | 5.83% | 1.73% | 2.74% | 1.1% | 3.07% | -0.55%
CS(=O)(=O)CCNCc1ccc(-c2ccc3ncnc(Nc4ccc(OCc5ccccc5)c(Br)c4)c3c2)o1 | -0.13% | 2.91% | 2.72% | 2.31% | 2.41% | 0.97% | 1.27% | 0.19% | -0.25% | 0.64% | -2.34% | -0.06% | -0.73% | 3.47% | 0.89% | 2.31% | 1.31% | 2.17% | 2.64% | 1.36%

From ChEMBL document CHEMBL1961873, “Compounds: GSK PKIS; Assays: Nanosyn kinase panel” (2012)
